Growth data for 8 molecules are collected here from PubChem BioAssay (NCI).

Assay in all cases: NCI-60 one-dose screen, 48 h (100 = growth as untreated, 0 = no growth, -100 = all killed)
Holding throughout (conditions): 10 µM unless noted

For experiment [1], the system named is HCT-15 colon.
Experiment [2] relates to SNB-75 CNS.
Experiment [3] has as its system SNB-19 CNS.
Experiment [4] has as its system U251 CNS.
The test system of experiment [5] is PC-3 prostate.
Experiment [6] deals with SK-MEL-5 melanoma.
Experiment [7] concerns UACC-62 melanoma.
Experiment [8] concerns LOX IMVI melanoma.
Experiment [9] deals with SK-MEL-28 melanoma.
The subject of experiment [10] is SK-MEL-2 melanoma.
In experiment [11] the test system is EKVX NSCLC.
The subject of experiment [12] is SN12C renal.
Experiment [13] concerns UO-31 renal.
The test system of experiment [14] is TK-10 renal.
Experiment [15] deals with ACHN renal.
Experiment [16] deals with CAKI-1 renal.
The subject of experiment [17] is A498 renal.
The test system of experiment [18] is CCRF-CEM leukemia.
The subject of experiment [19] is MOLT-4 leukemia.

The panel holds about 83,000 compounds, 20% with a hit somewhere; the sample as a whole holds those more often.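 The endpoint reported here, percent growth, reads 100 for growth as untreated, 0 for no net growth and -100 for all cells dead.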 Unmarked numbers belong to inactive results. The source made the active and inactive calls. Rule for the calls: active = growth percent below 10; inactive = the rest.

For the molecule `O=C(O)CCCc1cnc2c3sccc3nc(SCc3c(Cl)cccc3Cl)n12`, the growth is 36.9% in [1]; 16% in experiment [2]; 41% in experiment [3]; 29.5% in experiment [4]; 50.7% in [5]; 52.9% in [6]. Besides, the growth in experiment [7] is 21.2%; in experiment [8] it was 39.9%; in experiment [9], 75.3%; in experiment [10], 20.6%; in experiment [11], 63%; in experiment [12], 57.2%. Moreover, the growth in [13] was 49%; in [14], 65.3%; in experiment [15], 61.1%; in [16], 42.2%; in experiment [17], 46.1%; in experiment [18], 31.2%. Moreover, in experiment [19], the growth is 50.5%.
Take `COc1cc(/C=N/Nc2ccccc2F)cc(OC)c1OC`: the growth in experiment [1] was 89.2%; in experiment [2], 103%; in [3], 98.3%; in experiment [4] it was 93.3%; in experiment [5] it was 88.7%; in experiment [6] it was 102%. Also, the growth in experiment [7] was 65.7%; in [8], 65.7%; in experiment [9], 110%; in experiment [10], 90.2%; in experiment [11] it was 87.4%; in experiment [12] it was 97.1%. Further, the growth was 68.8% in experiment [13]; 157% in experiment [14]; 81.3% in [15]; 50.8% in experiment [16]; 92.8% in [17]; 75.2% in experiment [18]. Further, the growth in [19] was 83.9%.
Regarding `C/C(=N\O)C(=O)NCCCCCC(=O)Nc1ccccc1`, the growth in experiment [1] was 101%; in experiment [2], 88.2%; in [3], 99.3%; in [5], 104%; in experiment [6] it was 91.7%; in [7], 94.3%. The growth in [8] was 89.7%; in [9], 114%; in [10] it was 110%; in experiment [11], 98.2%; in [12], 98.5%; in [13], 90.3%. For the same molecule, the growth in experiment [14] was 89.6%; in experiment [15], 109%; in experiment [16], 91.9%; in experiment [17], 90.2%; in experiment [18] it was 101%; in experiment [19], 101%.
Turning to `O=C(CCC(=O)c1nc2ncccc2[nH]1)NN1C(=O)CSC1c1ccc(Cl)cc1` (stereo unspecified), the growth in experiment [1] is 102%; in [2], 84.7%; in experiment [3], 94.2%; in [4], 95.2%; in experiment [5], 94.3%; in experiment [7] it was 90.3%. For the same molecule, the growth in experiment [8] was 91.4%; in [9] it was 109%; in [10] it was 106%; in experiment [11] it was 100%; in [12], 97%; in experiment [13], 70.7%. For the same molecule, the growth in [14] is 126%; in [15], 97.4%; in experiment [16] it was 84.2%; in experiment [17], 111%; in experiment [18], 83.8%; in experiment [19] it was 106%.
`O=C(N/N=C/c1ccc(Cl)cc1Cl)c1ccc2nc(-c3ccc(Cl)cc3)[nH]c2c1`: the growth in [1] was 4.69% (active); in [2] it was 98.4%; in [3], 4.35% (active); in [4], -15.2% (active); in experiment [5], -24.9% (active); in experiment [6], 36.2%. The growth was 16.8% in experiment [7]; -55.9% (active) in experiment [8]; -9.23% (active) in experiment [9]; 38.9% in experiment [10]; 8.23% (active) in experiment [11]; -36.9% (active) in experiment [12]. The growth in experiment [13] is 21.6%; in experiment [14], -4.33% (active); in experiment [15], -20.2% (active); in [16], 61.2%; in [17], 56.2%; in experiment [18], 15.5%. Moreover, in experiment [19], the growth was 4.45% (active).
Consider `Cc1ccc(-c2nc(C#N)c(S(=O)(=O)NCCO)o2)cc1`, for which the growth in experiment [1] is 41.8%; in experiment [2], 105%; in experiment [3], 88.3%; in experiment [5] it was 61.7%; in experiment [6] it was 75%; in experiment [7], 60.3%. In addition, the growth in [8] is 46.4%; in experiment [9], 70.7%; in experiment [10], 64.9%; in [11], 104%; in experiment [12] it was 81.2%; in experiment [13], 62.1%. Besides, the growth in experiment [14] is 65.7%; in experiment [15], 67.7%; in [16], 71%; in [18], -17.5% (active); in experiment [19] it was 19.8%.
Take `Cc1nc2sc(C(=O)Nc3ccccc3)c(N)c2cc1C(=O)/C=C/c1ccccc1`: the growth was -32.1% (active) in [1]; -14% (active) in experiment [2]; -40.8% (active) in [3]; 6.68% (active) in [5]; 11.7% in [6]; 0.799% (active) in experiment [7]. For the same molecule, the growth in experiment [8] was -80% (active); in experiment [9] it was 30.9%; in experiment [10] it was 18.4%; in experiment [11], 43.2%; in experiment [13] it was -82.6% (active); in [14] it was -18.1% (active). For the same molecule, the growth is 3.7% (active) in experiment [15]; -54.1% (active) in experiment [16]; 9.65% (active) in experiment [17]; 6.14% (active) in experiment [18]; 15.3% in experiment [19].
In the case of `O=S(=O)(c1ccccc1)N1CCCN(c2nc(-c3ccccc3)nc3nc(-c4ccccc4)oc23)CC1`, the growth in experiment [1] was 109%; in experiment [2], 88.5%; in [3], 101%; in experiment [4] it was 107%; in experiment [5], 105%; in experiment [6] it was 103%. For the same molecule, the growth in [7] is 102%; in experiment [8], 99.9%; in [9], 110%; in experiment [10] it was 108%; in experiment [11], 107%; in experiment [12], 98.5%. Further, the growth in experiment [13] was 85.3%; in experiment [14] it was 114%; in experiment [15] it was 104%; in experiment [16], 91.7%; in [17], 96.9%; in experiment [18], 105%. For the same molecule, the growth in experiment [19] is 100%.
